Screening results from PubChem.
TNAP act DEA = human TNAP enzyme activators, primary screen, biochemical, luminescent, intermediate phosphate acceptor level; Alkaline phosphatase, tissue-nonspecific isozyme (Homo sapiens), P05186; purified TNAP, CDP-star luminescence, 100 mM DEA, 30 min; active compounds read high; scale: 0 levamisole-inhibited, 1 vehicle-only enzyme; activation factor at 20 µM; 64,000 tested, under 10 active; AID 813, 2007;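 active = activation factor of at least 2 at 20 µM, relative to controls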
PLAP activator = PLAP enzyme activators, biochemical, luminescence, HTS. purified PLAP enzyme, luminescent substrate read-out; active compounds read high. activation fold at 20 µM. hit rate 1.2% among 96,000. AID 696, 2007; in the data active = activation fold above about 2
HePTP inh = inhibitors of human HePTP phosphatase, primary screen, biochemical, absorbance, leukemia target; Tyrosine-protein phosphatase non-receptor type 7 (Homo sapiens), P35236; recombinant HePTP phosphatase activity, OD absorbance; inhibition, % at 20 µM; hit rate 0.64% among 110,000; in the data active = inhibition above about 50%
D1 allo mod = D1 CRE-luciferase signal change, two-sided – cell-based, HEK293 D1, dopamine EC30, D1 allosteric modulator project, primary screen; dopamine EC30 potentiation; actives deviate in either direction; hit rate 5.9% among 58,000; D(1A) dopamine receptor (Homo sapiens), P21728; AID 641, 2007; B-score at 10 µM;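 active = luminescence count or its row- and column-corrected plate score outside the 99.7% band of the plate's sample wells, on either side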
Calb biofilm kill = clotrimazole potentiators killing Candida biofilms, primary screen, with clotrimazole, Alamar Blue; C. albicans biofilm + clotrimazole; inhibition, % at 6 µM; hit rate 0.14% among 85,000; AID 834, 2007;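 active = inhibition above 20%; inactive = inhibition below 20%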;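 note: preformed 24 hr biofilms exposed to compound for 48 hr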
DAT uptake mod = changed hDAT dopamine uptake under cocaine IC80, either direction, primary screen, cocaine antagonist project, cell-based, LLC-PK1 hDAT, [14C]-dopamine uptake, MLSMR; Sodium-dependent dopamine transporter (Homo sapiens), Q01959; LLC-PK1 hDAT cells, [14C]-dopamine uptake with cocaine IC80; actives deviate in either direction; B-score at 10 µM; hit rate 1.3% among 110,000; AID 449768, 2010;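 active = Z score or B-score, a plate-position-corrected score, falls beyond the plate's 99.7% confidence bounds, in either direction; inactive = both scores lie inside the 99.7% bounds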
Target sequence (Q01959 whole entry, looked up): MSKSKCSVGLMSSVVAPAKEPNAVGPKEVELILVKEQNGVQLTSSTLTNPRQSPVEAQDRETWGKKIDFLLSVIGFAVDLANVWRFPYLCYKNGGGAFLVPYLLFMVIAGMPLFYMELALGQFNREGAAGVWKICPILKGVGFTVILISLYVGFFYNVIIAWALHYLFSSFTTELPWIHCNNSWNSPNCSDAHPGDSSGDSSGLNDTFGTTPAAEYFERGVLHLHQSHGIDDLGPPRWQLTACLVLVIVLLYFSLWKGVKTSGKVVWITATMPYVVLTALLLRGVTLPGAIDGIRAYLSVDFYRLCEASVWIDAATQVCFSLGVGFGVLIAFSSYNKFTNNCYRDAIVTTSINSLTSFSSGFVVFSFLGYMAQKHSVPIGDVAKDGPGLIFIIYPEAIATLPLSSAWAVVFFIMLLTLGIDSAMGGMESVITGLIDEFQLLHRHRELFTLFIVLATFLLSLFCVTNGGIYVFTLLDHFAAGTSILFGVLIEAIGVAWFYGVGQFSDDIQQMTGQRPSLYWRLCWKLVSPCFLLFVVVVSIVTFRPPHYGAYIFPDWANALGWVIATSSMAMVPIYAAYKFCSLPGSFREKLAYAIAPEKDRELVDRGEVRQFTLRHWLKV
Hits are given with their value; . = inactive; / = no result shown. The entries come from a sample that favours hits as a whole.

SMILES	TNAP act DEA	PLAP activator	HePTP inh	D1 allo mod	Calb biofilm kill	DAT uptake mod
O=C1c2ccccc2C(=O)C1c1nccc2ccccc12	.	.	.	-6.8	/	.
O=C(/C=C/c1ccco1)Nc1ccc(O)cc1C(=O)O	/	/	98.0	/	/	/
COc1cc(NC(=O)c2cc3c(C)nc4ccccc4c3o2)cc(OC)c1OC	.	.	.	-4.6	.	.
C/C(=C\C(=O)c1ccccc1)NNc1nc2ccccc2s1	/	.	/	/	/	.
Cc1nc(SC2CCOC2=O)c2c(C)c(C)sc2n1 (stereo not drawn)	/	.	/	/	/	.
COc1ccc(C(=O)/C=C/NCC(=O)c2ccccc2)cc1	/	/	.	/	/	/
CCN(CC(=O)Nc1ccc2c(c1)OC(F)(F)O2)Cc1nc2ccccc2c(=O)[nH]1	/	/	/	/	.	.
Cc1nc2cc(-c3ccc(Cl)cc3)nn2c(C)c1CCC(=O)NCc1ccco1	/	.	/	/	.	.
COc1ccccc1NC(=O)CC1S/C(=N\N=C(/C)C(C)(C)C)NC1=O (stereo not drawn)	/	/	.	/	/	/
CCN(CC)C(=O)c1sc(NC(=O)c2cccc(F)c2)c(C(=O)OC(C)C)c1C	/	/	.	/	/	/
Cc1ccc(CNC(=O)C(C)Oc2ccc(Cl)cc2Cl)cc1 (stereo not drawn)	/	/	.	/	/	/
O=C(COc1cccc(Cl)c1)Nc1ccc2c(c1)OCCO2	/	/	.	/	/	/
CC(C)CNC(=O)c1cc(-c2ccco2)nc2ccccc12	/	/	.	/	/	/
Cc1cccc(Nc2ccccc2C(=O)O)c1C	.	/	.	.	.	.
O=C1NC(=S)N(c2ccccc2)C(=O)/C1=C/c1ccc(-c2ccc([N+](=O)[O-])cc2)o1	/	/	.	/	/	/
O=c1cc(-c2ccccc2)c2cc(Cl)ccc2[nH]1	/	/	.	/	/	/
CCc1cc2c(CN3CCN(CCO)CC3)cc(=O)oc2cc1O	.	.	.	.	.	.
Cc1ccc(-c2nc(C#N)c(NCc3ccco3)o2)cc1	.	.	.	.	.	-2.84
COc1cc(NS(=O)(=O)c2ccc(N/C=C(\C#N)c3nc4cc(Cl)ccc4o3)cc2)nc(OC)n1	/	2.1	/	/	/	.
CCOC(=O)c1oc2cccc(O)c2c1C	/	.	.	/	.	.
Cc1ccc(C)n1-c1ccccc1C(=O)O	/	/	104	/	/	/
CCOC(=O)c1oc2ccccc2c1CN1CCN(c2ccccc2)CC1	.	.	.	.	.	.
COc1cc(NC(=O)COc2cc(C)ccc2C(C)C)ccc1NC(=O)c1ccco1	/	/	.	/	/	/
Cc1ccc(S(=O)(=O)/N=C2\C=C(n3cnc4ccccc43)C(=O)c3ccccc32)cc1	/	/	85	/	/	/
CCCC(=O)Nc1cc(-c2cn3cccnc3n2)ccc1OC	.	.	.	-3.44	/	.
SMILES	TNAP act DEA	PLAP activator	HePTP inh	D1 allo mod	Calb biofilm kill	DAT uptake mod
Oc1ccc(/C=N/Nc2cc(N3CCCCC3)nc(N3CCCCC3)n2)c(O)c1	/	/	.	/	/	/
OCCN1CCOCCN(CCO)CCOCC1	.	2	.	.	.	.
CCCn1c(Cc2ccccc2)n[nH]c1=S	/	.	/	/	.	.
COc1ccccc1C(=O)Nc1ccc2c(c1)OCCO2	.	.	.	.	.	.
CC1(C)C(=O)N(Cc2ccccc2)c2ccccc2N1C(=O)c1ccc([N+](=O)[O-])cc1	/	/	74	/	/	/
CCn1cc(C(=O)NC2CCC(C)CC2)c(=O)c2cc(S(=O)(=O)N3CCCCC3)ccc21 (stereo not drawn)	.	.	.	.	.	2.2
C/C(=C\C(=O)c1ccccc1)Nc1cc(F)c(F)cc1N	/	/	.	/	/	/
O=C(O)C(Cc1ccccc1)N1C(=O)/C(=C/c2ccc(O)cc2)SC1=S (stereo not drawn)	/	/	.	/	/	/
COc1ccc2c(c1)C1C=CCC1C(C(=O)O)N2 (stereo not drawn)	/	/	102	/	/	/
O=C(c1ccc2c(c1)N(Cc1ccccc1)C(=O)c1ccccc1S2)N1CCCC1	/	.	/	/	.	3.3
CCNC(=NCCc1ccc(OC)c(OC)c1)SC1CC(=O)N(c2ccccc2F)C1=O (stereo not drawn)	/	/	.	/	/	/
Nc1ncnc2nc(SCCc3ccccc3)[nH]c12	.	2	.	.	.	.
N=c1c2c(n(Cc3ccccc3)c3c1CCC3)CCC2	.	.	.	.	.	-4.2
